Results from PubChem BioAssay (NCI).
The panel holds about 83,000 compounds, 20% with a hit somewhere; the sample as a whole holds those more often.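 Cells were grown in 96-well plates and exposed to the test compound at a single concentration for 48 hours; results are reported as percent growth, with values below 10 considered active.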 A number with no mark means an inactive call. Activity calls are given as the source filed them.

Columns and labels:
Experiment in all cases: NCI-60 one-dose screen, 48 h (100 = growth as untreated, 0 = no growth, -100 = all killed)
Settings in all cases: 10 µM unless noted
T-47D breast = tested on: T-47D breast
BT-549 breast = tested on: BT-549 breast
MDA-MB-435 melanoma = tested on: MDA-MB-435 melanoma
SW-620 colon = tested on: SW-620 colon
MCF7 breast = tested on: MCF7 breast
HCT-116 colon = tested on: HCT-116 colon
HCC-2998 colon = tested on: HCC-2998 colon
KM12 colon = tested on: KM12 colon

Row | SMILES | growth (T-47D breast) | growth (BT-549 breast) | growth (MDA-MB-435 melanoma) | growth (SW-620 colon) | growth (MCF7 breast) | growth (HCT-116 colon) | growth (HCC-2998 colon) | growth (KM12 colon)
1 | C/C(=N\NC(=O)CSc1nc2ccccc2c(=O)n1CCc1ccc(S(N)(=O)=O)cc1)c1ccccn1 | 28.4% | 59.4% | 33.4% | 32.1% | 34.5% | 24.5% | 39.3% | 21.3%
2 | O=S(=O)(Nc1ccc(-n2cnc3cc(-c4ccc(O)cc4)ccc32)cc1)c1ccccc1 | 9.89% (active) | 94.3% | 98.5% | 109% | 87.9% | 90.3% | 115% | 54.6%
3 | COC(=O)/C=C1\S/C(=N\NC(=O)c2cc3ccc2/C=C\c2ccc(cc2)/C=C\3)N(Cc2ccccc2)C1=O | -6.25% (active) | 10.3% | 91.6% | 18.2% | 32.7% | 49.5% | 79.5% | 65.1%
4 | CCC(CC)NCC(C)(C)O | 123% | 106% | 108% | 107% | 97.9% | 103% | 92.2% | 104%
5 | Cc1ccc(-c2[nH][nH]c(=O)c2-c2nc3ccccc3s2)cc1 | 103% | 123% | 100% | 93.9% | 97.1% | 100% | 99.7% | 103%
6 | C=C(C)[C@@H]1CC[C@]2(C(=O)N[C@H](CO)Cc3ccccc3)CC[C@]3(C)[C@H](CC[C@@H]4[C@@]5(C)CCCNC(C)(C)[C@@H]5CC[C@]43C)[C@@H]12 | -58% (active) | -88.1% (active) | -93.6% (active) | -82.3% (active) | -69.7% (active) | -94.8% (active) | -84.7% (active) | -80.7% (active)
7 | CC(Sc1nc2sc3c(c2c(=O)n1-c1ccc(Cl)cc1)CCCC3)C(=O)Nc1nc(-c2ccc(Br)cc2)cs1 (configuration not stated) | 98.2% | 90.3% | 102% | 104% | 91.8% | 93.4% | 101% | 104%
8 | COc1c(Cl)c2c(c(OC)c1OC)-c1ccc(SC)c(=O)cc1[C@@H](NC(=O)OCC(F)(F)F)CC2 | 43.1% | 5.25% (active) | -36.9% (active) | 21.9% | 14.8% | 1.82% (active) | 21.6% | 10.4%
9 | O=C(Cc1ccc(/C=C/C(=O)c2nccs2)cc1)Nc1ccccc1 | 92.8% | 93% | 100% | 51.9% | 84.4% | -43.8% (active) | 105% | 70.7%
10 | Cc1cc2nc3c4cccc(O)c4n(CCN(C)C)c3nc2cc1C | 64.3% | 77.4% | 45.4% | 20.6% | 23.5% | 22% | 24.5% | 37.7%
11 | COc1ccc(NC(N)=NCCCOc2ccc(F)cc2)cc1 | 23.2% | 67.3% | 80.4% | 88.6% | 10.7% | 54% | 76.3% | 84.4%
12 | COC1=CC(=O)c2ccccc2C1=O | 59% | 85% | -48.2% (active) | 108% | 56.9% | 29.9% | 107% | 94.8%
13 | C/C(=N\Nc1cc(C)nc2ccc(Br)cc12)c1ccc([N+](=O)[O-])cc1 | 62% | 105% | 72.6% | 49.3% | 43.9% | 13.3% | 55.8% | 75.5%
14 | O=C1c2ccccc2CCC12OC2c1cn(-c2ccccc2)nc1-c1ccc(Cl)cc1 (configuration not stated) | 93.1% | 126% | 100% | 95.6% | 87.7% | 47.4% | 108% | 97.9%
15 | C#Cc1cccc(NC(=O)c2cccc(NC(=O)CCl)c2)c1 | 25% [8.25 µM] | -43.5% [8.25 µM] (active) | -13.2% [8.25 µM] (active) | -74.2% [8.25 µM] (active) | 3.07% [8.25 µM] (active) | -20.3% [8.25 µM] (active) | 74.3% [8.25 µM] | 16.8% [8.25 µM]
16 | CCN(CC)CCn1c(=O)c2cc(OC)c(OC)cc2c2ccc3cc4c(cc3c21)OCO4 | 39.1% | 26.2% | 50.4% | 26% | 16.1% | 8.5% (active) | 74.9% | 41.9%
17 | Cc1cc2nc3c4cc(C=O)ccc4n(CCN(C)C)c3nc2cc1C | 22.3% | 53.6% | 25.6% | 1.57% (active) | 2.77% (active) | 10.2% | 40.6% | 26.3%
18 | OCc1cnccc1NCCCOc1ccccc1 | 101% | 108% | 110% | 98.3% | 92.1% | 100% | 97.1% | 106%
19 | COc1ccccc1/C(C)=N/NC(=O)CSc1nc2ccccc2c(=O)n1Cc1ccc(S(N)(=O)=O)cc1 | 97.6% | 99.3% | 103% | 100% | 89.2% | 95.9% | 95.9% | 102%
20 | O=C1c2cccc3c(-c4ccc5c(c4)ncn5C4CCCCC4)ccc(c23)C(=O)N1c1nc2ccccc2s1 | 72.6% | 95.8% | 100% | 108% | 69% | 84.4% | 93% | 83.8%
21 | COc1ccc2[nH]c(O)c(/C=c3/cc4c(c(-c5ccc(F)cc5)n3)=Nc3ccccc3-4)c2c1 | 73.6% | 98.9% | 34.4% | 27.5% | 26.8% | 27.9% | 72.8% | 43.7%
22 | N#CC(C#N)=Cc1cc2ccccc2nc1Oc1ccc(C(F)(F)F)cc1 | 90.6% | 96.2% | 97% | 74.5% | 56.9% | 89.8% | 106% | 88.5%
23 | CCOC(=O)c1cc(C(=O)c2ccc(OC)c(OC)c2)n2c1ccc1ccccc12 | 85.3% | 100% | 89.5% | 93.4% | 80% | 88% | 109% | 98.4%
24 | CC(=O)Nc1cccc(-c2ccc3c(c2)NC(=O)/C3=C\c2ccc[nH]2)c1 | 17.7% | 43.2% | 25.6% | 37.9% | 17.8% | 37% | 57.1% | 14.5%
25 | CN[C@@H](C)C(=O)N[C@H]1CCS[C@H]2CC(C)(C)[C@@H](C(=O)N[C@H]3c4ccccc4C[C@H]3OCC#CC#CCO[C@@H]3Cc4ccccc4[C@@H]3NC(=O)[C@H]3N4C(=O)[C@@H](NC(=O)[C@H](C)NC)CCS[C@H]4CC3(C)C)N2C1=O | 86.1% | -15.4% (active) | 54.8% | 105% | 64.7% | 99% | 90.2% | 110%
26 | COc1cc2oc(-c3cccc(C(=O)Nc4ccccc4)c3)cc(=O)c2c(O)c1OC | 55.8% | 60.1% | 58.3% | 94.3% | 78.1% | 46.3% | 89.7% | 57.8%
27 | CCCCCC(=O)Oc1ccc(/C(=C(/C)Cc2ccc(OC)cc2)c2ccc(OCCCN(C)C)cc2)cc1 | 51.2% | 88.8% | 53.2% | 82.4% | 20.1% | 56.5% | 69.3% | 73.6%
28 | COc1cc(C2C3=C(COC3=O)N(CCO)c3cc4c(cc32)CCC4)cc(OC)c1OC (configuration not stated) | 54.1% | -9.83% (active) | -9.03% (active) | 21.4% | -16.2% (active) | -35.3% (active) | -32.4% (active) | -16.9% (active)
29 | Fc1ccc(-c2cn3c(nc4ccccc43)c(-c3ccccc3)n2)cc1 | 86.2% | 105% | 98% | 95.8% | 92.8% | 89.1% | 98.9% | 92.1%
